Assay outcomes as filed in PubChem.
This excerpt belongs to a sample that is enriched for hits.
Mtb RmlCD inh = M. tuberculosis RmlC/RmlD inhibition. 160,000 tested, 0.03% active. P9WH09+P9WH11. AID 1533. inhibition, % at 3.6 µM. RmlC+RmlD coupled enzyme assay, percent inhibition; primary screen in compound mixtures; in the data active = inhibition mostly above about 34%, no sharp cut-off
Active calls of the source: *.

SMILES	Mtb RmlCD inh
CCOC(=O)C1C(c2ccc([N+](=O)[O-])cc2)C2C(=O)NN=C2CC1(C)O (stereo not drawn)	-19
COc1ccccc1-n1c(SCC(=O)OC(C)C)nc2cccnc21	6
Cc1nc(NCCOc2ccccc2)sc1C(=O)Nc1ccccc1	1
CC1CN(S(=O)(=O)c2cccc(C(=O)OCC(=O)c3cccs3)c2)CC(C)O1 (stereo not drawn)	-1
CN(C)S(=O)(=O)c1ccc(Cl)c(NC(=O)COC(=O)/C=C/c2cnc3ccccc3n2)c1	6
Cn1c(N)c(C(=O)COC(=O)[C@@H]2CCCN2S(=O)(=O)c2ccc(Cl)cc2)c(=O)n(C)c1=O	10
Cc1cc(=O)oc2cc(NC(=O)C3CCCC3)ccc12	-12
N#Cc1ccccc1OCC(=O)OCC(=O)N1CCN(C(=O)c2ccco2)CC1	-7
CCc1nc(SCC(=O)O)c(C#N)cc1C	11
O=C(N/N=C/c1ccccc1[N+](=O)[O-])c1cnccn1	-7
CSc1ncc(CN2CCc3c([nH]c4ccccc34)C2c2cccc(O)c2)cn1 (stereo not drawn)	13
O=C(CNc1cccc2ccccc12)N/N=C/c1ccc([N+](=O)[O-])cc1	-1
Cc1c(Cc2ccccc2)c(=O)oc2cc(OC(=O)c3ccccc3)ccc12	-7
COc1ccc(-c2cc(=NCCC(=O)O)c3cc(C)ccc3o2)cc1	32*
CC(C)(C)c1ccc(OCc2cnc(Cl)s2)cc1	0
O=C(O)CCNC(=O)CCCn1nnc2ccccc2c1=O	-7
CCc1ccc(NC(=S)N2CCCCCCC2)cc1	-4
CCCCc1c(C)c2ccc(OCC(C)=O)cc2oc1=O	4
CN(C)c1nc(N)c([N+](=O)[O-])c(NCC2CCCO2)n1 (stereo not drawn)	-6
CCCN1CCC(=NNc2ccc(C(=O)O)cc2)CC1	4
COC(=O)/C(=C/Nc1cccc2ccccc12)[N+](=O)[O-]	100*
